# Data taken from the supplement of paper PMC6555819.
# Legend:
# Experiment in all cases: PBM binding z-score (relative to random genomic background probes); higher = stronger binding; sequences stand for … in GC…GCGATTGACAGCGTAGAATGAAGG
# [1] = test system: FXR:RXRa (NR concentration 270 nM, RXRa partner concentration 90 nM)
# Summary of the method: (§1)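 Binding z-scores were set against random background probes. The data came from custom Agilent 4×180K protein-binding microarrays carrying double-stranded probes with 34-nt variable regions, incubated 1 h with ligand-free nuclear receptor dimers. Partner-specific antibodies detected binding, and scanned fluorescence was regression-normalized.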
# [2] = test system: LXRa:RXRa (NR concentration 270 nM, RXRa partner concentration 90 nM)
# Summary of the method: as §1
# [3] = test system: LXRa homodimer (NR concentration 270 nM)
# Summary of the method: as §1
# [4] = test system: LXRb:RXRa (NR concentration 270 nM, RXRa partner concentration 90 nM)
# Summary of the method: as §1
# [5] = test system: LXRb homodimer (NR concentration 270 nM)
# Summary of the method: as §1
# [6] = test system: PPARa:RXRa (NR concentration 270 nM, RXRa partner concentration 90 nM)
# Summary of the method: as §1
# [7] = test system: PPARg:RXRa (NR concentration 180 nM, RXRa partner concentration 90 nM)
# Summary of the method: as §1
# [8] = test system: PPARg:RXRa 270nM:90nM, anti-RXR (NR concentration 270 nM, RXRa partner concentration 90 nM)
# Summary of the method: as §1
# [9] = test system: PPARg:RXRa 30nM:10nM, anti-RXR (NR concentration 30 nM, RXRa partner concentration 10 nM)
# Summary of the method: as §1
# [10] = test system: PPARg:RXRa 90nM:30nM, anti-RXR (NR concentration 90 nM, RXRa partner concentration 30 nM)
# Summary of the method: as §1
# [11] = test system: PPARg:RXRa DBDmut IVT, anti-RXR (DBD mutation: RXRa K156A/R161A, NR concentration 270 nM, RXRa partner concentration 90 nM)
# Summary of the method: as §1
# [12] = test system: PPARg:RXRa IVT, anti-PPARg (NR concentration 270 nM, RXRa partner concentration 90 nM)
# Summary of the method: as §1
# [13] = test system: PPARg DBDmut:RXRa IVT, anti-PPARg (DBD mutation: PPARg1 K132A/R137A, NR concentration 270 nM, RXRa partner concentration 90 nM)
# Summary of the method: as §1
# [14] = test system: PPARg DBDmut IVT, anti-PPARg (DBD mutation: PPARg1 K132A/R137A, NR concentration 270 nM)
# Summary of the method: as §1
# [15] = test system: PPARg homodimer (NR concentration 180 nM)
# Summary of the method: as §1
# [16] = test system: PXR:RXRa (NR concentration 270 nM, RXRa partner concentration 90 nM)
# Summary of the method: as §1
# [17] = test system: PXR homodimer (NR concentration 270 nM)
# Summary of the method: as §1
# [18] = test system: RARa:RXR (NR concentration 270 nM, RXRa partner concentration 90 nM)
# Summary of the method: as §1
# [19] = test system: RARa homodimer (NR concentration 270 nM)
# Summary of the method: as §1
# [20] = test system: RARb:RXRa (NR concentration 270 nM, RXRa partner concentration 90 nM)
# Summary of the method: as §1
Sequence,PBM binding z-score [1],PBM binding z-score [2],PBM binding z-score [3],PBM binding z-score [4],PBM binding z-score [5],PBM binding z-score [6],PBM binding z-score [7],PBM binding z-score [8],PBM binding z-score [9],PBM binding z-score [10],PBM binding z-score [11],PBM binding z-score [12],PBM binding z-score [13],PBM binding z-score [14],PBM binding z-score [15],PBM binding z-score [16],PBM binding z-score [17],PBM binding z-score [18],PBM binding z-score [19],PBM binding z-score [20]
TGAGTGAGGTTATAAGATCAGGGAACGTTGCAAA,1.06,1.07,-0.22,0.866,0.134,2.47,0.711,1.23,0.53,0.855,-0.596,0.754,0.555,-0.0846,0.652,0.754,0.0305,1.06,0.466,1.25
TTTATTAGTTGAAGGGCAACCGACGAGTCCGTTT,0.831,0.834,0.746,0.739,0.614,0.899,0.644,1.71,1.09,1.95,0.976,0.967,0.878,1.23,1.41,0.818,1.45,0.575,1.48,1.68
TCTCGGAGGACACAAAAGGTCAGAGCTCGACATC,2.8,4.16,2.83,3.27,0.142,3.53,1.51,2.66,2.44,2.62,1.53,1.65,-0.0324,-0.692,3.51,3.82,0.682,4.29,1.33,4.08
GCTCGGAGGACAAGGTCAGTGCTTTGTCCGTAGA,1.54,1.23,-0.17,1.09,-0.53,1.94,0.00556,1.33,-0.784,0.326,-0.0896,0.926,-1.08,-0.85,0.917,1.43,-0.565,1.37,-1.15,3.46
TTACCAAGGTGAGCTGAGGTCGATGATCCAACTC,2.13,0.545,-0.604,0.0564,-1.26,1.2,0.288,0.701,-0.265,0.0498,0.764,2.27,-0.223,-0.4,-0.24,3.58,-0.352,1.23,-0.656,1.72
CCTTACGGGTCACTGGCAGGTTATAGCATTTGGA,5.13,4.36,0.174,3.52,-0.315,5.15,4.06,4.83,1.9,3.26,2.85,3.68,0.22,1.16,3.67,4.02,0.0403,5.02,0.895,3.99
CCTGCTAGGTGATGGTCAGCTAATCTACAGTATG,-0.61,-0.646,-0.557,-0.682,-0.584,-0.449,-0.12,-0.449,-0.178,-0.369,1.57,1.13,-1.09,-0.973,-0.218,-0.725,-0.701,-0.72,-0.885,0.079
